Screens deposited in PubChem by National Center for Advancing Translational Sciences (NCATS).
In the library only some 6.2% were active in any assay of this set; here they are far more common.
KB-V1 MDR tox – qHTS assay for MDR1-selective chemotherapeutics: Primary screen using the drug-selected MDR subline cells KB-V1; KB-V1 MDR cells viability, CellTiter-Glo, 72 h; actives 3.4% (n = 400,000); AID 1347076, 2019; Potency, µM (titrated, usually from 46.1 µM), actives largely listed as cytotoxic; note: % is set by controls: 0 for no effect and ±100 for the full control effect; nearly all actives have a fitted effect of over 60% in size
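Cytotoxicity toward P-gp-expressing KB-V1 cells was determined as loss of CellTiter-Glo luminescence after 72 h at 37 degrees C. Compounds were tested in quantitative HTS format across a concentration range, with curves fitted to normalized data.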
ATXN2 expr inh – Primary qHTS for Inhibitors of ATXN expression; Potency, µM (doses to about 57 µM), for the others: at the top dose activity change, negative = inhibition, most hits filed as inhibitors; HEK-293 ATXN2-luciferase reporter, luminescence, 24 h; actives 0.72% (n = 360,000); note: % is set by controls: 0 for no effect and ±100 for the full control effect; nearly all actives have a fitted effect of over 55% in size
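qHTS (up to 57 uM final) was run with 24 h compound exposure of reporter cells at 37 °C. Each well was multiplexed: SteadyGlo luminescence measured ATXN2-luciferase expression after a fluorogenic Gly-Phe-AFC viability readout (25 uM final).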
HT1080 IDH1KD tx – qHTS for induction of synthetic lethality in tumor cells producing 2HG: qHTS for the HT-1080-IDH1KD cell line; HT-1080 IDH1 knockdown viability, ATP luminescence, 48 h; Potency, µM (titrated, usually from 46.1 µM), for inactives: top-dose activity, negative = toxicity, actives largely listed as cytotoxic; actives 2% (n = 360,000); AID 686971, 2013;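 note: 0% = DMSO wells and -100% = cell-free medium wells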
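HT-1080-IDH1KD cells (IDH1 knocked down), 750/well in RPMI with 5% FBS, treated with compound 48 h at 37 degrees C. Viability by CellTiter-Glo luminescence, normalised to DMSO and no-cell wells; concentration-response curves classed.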
KB-3-1 tox – qHTS assay for MDR1-selective chemotherapeutics: Primary screen using the parental adenocarcinoma cell KB-3-1 | KB-3-1 viability, CellTiter-Glo ATP luminescence, 72 h | Potency, µM (series often up to 46.1 µM), usual class: cytotoxic | actives 1.4% (n = 400,000); note: % is set by controls: 0 for no effect and ±100 for the full control effect; nearly all actives have a fitted effect of over 60% in size
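KB-3-1 cells, DMEM (no phenol red) + 10% FBS; compound by pin transfer, 72 h, 37 °C. Readout: CellTiter-Glo luminescence after 10 min. Data normalized, curve-fitted.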
S2 tox – Viability Counterscreen for Primary qHTS for Inhibitors of ATXN expression; S2 cells (HEK-293 line with an ATXN2-luciferase reporter) viability, CellTiter-Fluor protease fluorescence, 24 h; AID 651635, 2014; Potency, µM (series often up to 56.7 µM), hits mostly cytotoxic; actives 0.49% (n = 400,000); note: nearly all actives have a fitted effect of over 40% in size
HT1080-NT tox – qHTS for induction of synthetic lethality in tumor cells producing 2HG: qHTS for the HT-1080-NT fibrosarcoma cell line. actives 1.6% (n = 360,000). AID 686970, 2013. HT-1080-NT fibrosarcoma viability, CellTiter-Glo ATP luminescence, 48 h. Potency, µM (top dose mostly 46.1 µM), for inactives: top-dose activity, negative = less viability, actives largely listed as cytotoxic;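 note: NT is the 2HG producing partner of a matched IDH1 knockdown line; 0% = DMSO-treated cells and -100% = media-only wells without cells; nearly all actives have a fitted effect of over 55% in size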
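Viability of the 2HG-overproducing fibrosarcoma line after 48 hours of compound exposure at 37 degrees C was determined by luminescence with CellTiter-Glo, and concentration-effect curves were then fitted and categorized.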
Starred values were filed as active, the others as inactive; i = inactive; u = inconclusive; x = no result given. Calls come from the whole dose curve; as a rule, active = well fitted curve in the direction sought with a large enough effect; inconclusive = small, poorly fitted or top-dose-only effect, or another doubt; inactive = no such curve, though single readings can be large; an effect the other way counts as inactive or inconclusive. Potency is the fitted concentration of half-maximal effect.

SMILES	KB-V1 MDR tox	ATXN2 expr inh	HT1080 IDH1KD tx	KB-3-1 tox	S2 tox	HT1080-NT tox
O=C(C[N+]1(CC#Cc2ccccc2)CCCCC1)c1ccccc1	i	0.9%	-7.0%	i	i	1.7%
COc1ccc(C)c2sc(NC(=O)c3ccc(S(=O)(=O)N(C)C)cc3)nc12	i	9.7%	x	i	i	x
CCn1ncc(Cl)c1C(=O)NC(=S)Nc1ccccc1Br	16.4µM*	29.9%	-0.4%	u	i	1.1%
CCOc1cc2ncc(C#N)c(Nc3ccc(F)c(Cl)c3)c2cc1NC(=O)C=CCN(C)C	x	21.7µM*	x	x	x	x
CCCCn1c2c(c(=N)c3ccccc31)CCC2	i	-6.5%	-14.7%	u	i	u
O=C(N/N=C/C1CC=CCC1)c1ccc(O)cc1O (centres undefined)	i	4.6%	1.4%	i	u	10.2%
COc1ccc(NC(=O)Cn2c(=O)n(CCc3ccccc3)c(=O)c3sc4ccccc4c32)cc1	i	10.0%	x	i	i	x
Oc1ccccc1/C=N/Nc1ccccc1	i	43.9%	9.2µM*	i	i	u
CCCn1c(SCC(=O)Nc2ccc(NC(=O)CC)cc2)nc2c1c(=O)n(C)c(=O)n2C	i	1.2%	-2.8%	i	i	-1.5%
Cc1ccc(N/N=C(/Sc2nnnn2-c2ccccc2)C(=O)c2ccccc2)cc1	20.6µM*	-8.8%	-4.1%	i	i	-0.5%
CCc1ccccc1NC(=O)CN(C)C(=O)CSc1nnc(Nc2ccc(C)cc2)s1	14.6µM*	-1.5%	-0.3%	i	i	-8.0%
CC(/C=N/NC(=O)c1cc(-c2ccccc2)nc2ccccc12)=C\c1ccco1	7.31µM*	7.6%	u	4.11µM*	i	u
CCOc1ccc(N(CC(=O)Nc2cccc(F)c2)S(=O)(=O)c2c(C)noc2C)cc1	u	-21.8%	u	20.6µM*	i	u
COc1ccc(CNC(=O)c2sc(=O)n(Cc3ccc(C)cc3)c2C)cc1OC	18.4µM*	-24.4%	-1.3%	i	i	3.7%
C=CCc1ccc(OCC(O)CN2CCN(Cc3ccc(Cl)cc3)CC2)c(OC)c1 (centres undefined)	u	-15.6%	20.6µM*	23.1µM*	u	20.6µM*
C=C[C@H](CC(C)C)N(Cc1ccccc1)S(=O)(=O)N(Cc1ccccc1)[C@H](C=C)CC(C)C	i	x	x	i	x	x
Cc1cn([C@H]2C[C@H](F)[C@@H](CO)O2)c(=O)[nH]c1=O	x	-3.5%	x	x	i	x
O=C(CCS(=O)(=O)c1ccc(Br)cc1)N1CCN(c2ccc(Cl)cc2)CC1	5.8µM*	-21.3%	-0.4%	i	i	13.8%
CCOC(=O)N1CCN(c2ccc([N+](=O)[O-])cc2F)CC1C (centres undefined)	23.1µM*	-7.1%	-6.3%	i	i	-0.1%
Cc1ccc(Nc2nc(-c3sc(N)nc3C)cs2)cc1	i	x	-0.4%	i	i	-3.7%
O=C(CCc1nc(-c2cccs2)no1)Nc1ccccc1[N+](=O)[O-]	i	13.7%	x	i	i	x
COc1ccccc1N(C)S(=O)(=O)c1ccc(C(=O)Nc2nccs2)cc1	i	-30.1%	-8.1%	i	i	-8.0%
